The values below come from PubChem BioAssay (Tox21).

Records with an inconclusive call do not appear. Where a call stands in place of a potency, no number is given. Activity calls are given as the source filed them. Calls follow the shape of the dose curve; as a rule, active = well fitted activation curve with a large enough effect in the repeat runs; inconclusive = weak or mixed curves; inactive = no such curve, though single readings can be large or run the other way.
Potency is read from the fitted curve at half-maximal effect.

The target of this test is Nuclear receptor subfamily 1 group I member 2 (Homo sapiens) (UniProt O75469). The experiment in a line: CYP3A4 induction through human pregnane X receptor (PXR) by small molecules, qHTS assay (AID 1346984). Also: nearly all actives have a fitted effect of over 40% in size. The settings on record: DPX-2 HepG2 PXR, CYP3A4-luciferin luminescence, 24 h; series mostly up to 46.1 µM. The procedure, abridged: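 DPX-2 reporter cells; 24h cpd, 37C; Luciferin-IPA 3uM final x3h; One-Glo 30 min RT; lumi read.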
With `Cc1nnc2n1-c1ccc(Cl)cc1C(c1ccccc1)=NC2`, the Potency entry is “inactive”.
For `C=C[C@H]1CN2CC[C@H]1C[C@H]2[C@H](OC(=O)OCC)c1ccnc2ccc(OC)cc12` the value was “inactive”; for `C[C@]12CC[C@H]3[C@@H](CCC4=C(Cl)C(=O)CC[C@@]43C)[C@@H]1CC[C@@H]2O`, “inactive”.
For `Clc1ccc(C(Cn2ccnc2)OCc2csc3c(Cl)cccc23)c(Cl)c1` (stereo unspecified) the value was 3.98 µM (active); for `[H+].[H+].[Hg+2].[O-]B([O-])[O-].[c-]1ccccc1`, “inactive”.
For `C[C@@H](Cc1ccccc1)NCCC(c1ccccc1)c1ccccc1` the value was 12.6 µM (active).
